Consider 20 compounds from PubChem BioAssay.

Test [1] can be described thus: antimalarial activity against Dd2 strain (AID 2302;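 active = growth inhibition above 50% at the single 2 µM test dose, taken to imply half-maximal potency below 2 µM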;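 also: 0% = DMSO untreated growth and 100% = chloroquine plus artemisinin killed control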). As to conditions: P. falciparum Dd2 in RBCs, LDH growth readout, 72 h; at 2 µM; hits give high values.
Test [2] in a line: human hepatoma cell viability loss – ATP luminescence, cytotoxicity control for P. falciparum antimalarial project, primary screen (AID 2303;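 active = inhibition above 50%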;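 also: 0% = DMSO wells and 100% = digitonin-killed cells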). The settings on record: HepG2 viability, 24-48 h, at 10 µM, hits give high values.
Test [3] concerns the target L-lactate dehydrogenase (Plasmodium falciparum (isolate CDC / Honduras)) (UniProt Q27743). Kind of test: PfLDH activity inhibition – cell lysate, 3D7 strain, counter-screen for P. falciparum growth inhibition project (AID 2304).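 Also: 0% = vehicle and 100% = reference inhibitor.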 The settings on record: P. falciparum 3D7 crude extract, LDH APAD/NBT absorbance; at 2 µM; hits give high values.
A short description of test [4]: inhibition of 3D7 malaria parasite growth – strain 3D7 (AID 2306).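 Also: 0% = DMSO wells and 100% = chloroquine plus artemisinin control wells.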 As to conditions: P. falciparum 3D7 erythrocytic growth, LDH absorbance, 72 h; at 2 µM; hits give high values.
Test [5] has as its target Calcium-dependent protein kinase 1 (Plasmodium falciparum (isolate 3D7)) (UniProt P62344). Put plainly: PfCDPK1 kinase inhibitors, biochemical, TCAMS library (AID 1159585; cut-off not given, nearly all actives have IC50 up to about 0.98 µM;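 also: inhibitors leave more ATP so luminescence rises with inhibition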). The settings on record: recombinant PfCDPK1, Kinase-Glo ATP depletion luminescence.
Test [6] has as its target Plasmodium falciparum protein kinase 6 (PK6, PF3D7_1337100) (UniProt Q8IDW1). Put plainly: PfPK6 kinase inhibitors, biochemical, TCAMS library (AID 1159586). The settings on record: recombinant PfPK6, Kinase-Glo ATP depletion luminescence.
In test [7] the target is Protein kinase 7 (PK7), Plasmodium falciparum 3D7 (PF3D7_0213400) (UniProt Q7YTF7). Kind of test: inhibition of Plasmodium PK7 catalytic activity – biochemical, TCAMS antimalarial set, Kinase-Glo luminescence (AID 1159587). The settings on record: recombinant PfPK7, Kinase-Glo ATP depletion luminescence.
Test [8] addresses Calcium-dependent protein kinase 4 (Plasmodium falciparum (isolate 3D7)) (UniProt Q8IBS5). Kind of test: PfCDPK4 kinase inhibitors, biochemical, TCAMS library (AID 1159588; cut-off not given, nearly all actives have IC50 up to about 0.91 µM). The settings on record: recombinant PfCDPK4, Kinase-Glo ATP depletion luminescence.

Each structure is given as a SMILES string. Unmarked numbers belong to inactive results. For some of these results: Measured potencies and affinities stand elsewhere. Activity calls are given as the source filed them. Unless noted, no rule for the calls is given here.

Sequence of Plasmodium falciparum protein kinase 6 (PK6, PF3D7_1337100) (Q8IDW1 1-305): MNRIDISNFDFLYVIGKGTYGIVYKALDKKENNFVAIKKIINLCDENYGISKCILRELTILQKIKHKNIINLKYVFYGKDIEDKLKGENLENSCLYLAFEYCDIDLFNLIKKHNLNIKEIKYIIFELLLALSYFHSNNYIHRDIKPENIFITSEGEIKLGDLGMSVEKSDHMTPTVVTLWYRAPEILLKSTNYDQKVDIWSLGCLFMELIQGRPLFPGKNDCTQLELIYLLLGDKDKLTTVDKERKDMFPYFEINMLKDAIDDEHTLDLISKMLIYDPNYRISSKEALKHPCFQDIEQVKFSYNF
Sequence of Calcium-dependent protein kinase 4 (Plasmodium falciparum (isolate 3D7)) (Q8IBS5 whole entry, looked up): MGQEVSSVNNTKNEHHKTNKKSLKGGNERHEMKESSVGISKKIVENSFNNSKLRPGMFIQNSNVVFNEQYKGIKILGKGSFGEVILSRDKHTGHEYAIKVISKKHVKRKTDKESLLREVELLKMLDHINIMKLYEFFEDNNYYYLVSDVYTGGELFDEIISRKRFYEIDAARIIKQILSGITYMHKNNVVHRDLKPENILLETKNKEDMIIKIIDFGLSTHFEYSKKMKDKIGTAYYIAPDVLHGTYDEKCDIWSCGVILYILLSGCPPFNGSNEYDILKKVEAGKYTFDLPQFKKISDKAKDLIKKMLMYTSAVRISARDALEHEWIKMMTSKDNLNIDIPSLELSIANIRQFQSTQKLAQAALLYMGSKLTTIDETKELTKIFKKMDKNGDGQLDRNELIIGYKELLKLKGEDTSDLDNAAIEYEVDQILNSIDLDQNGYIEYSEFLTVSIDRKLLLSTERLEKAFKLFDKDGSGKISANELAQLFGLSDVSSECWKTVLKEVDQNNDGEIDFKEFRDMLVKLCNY
Sequence of Calcium-dependent protein kinase 1 (Plasmodium falciparum (isolate 3D7)) (P62344 whole entry, looked up): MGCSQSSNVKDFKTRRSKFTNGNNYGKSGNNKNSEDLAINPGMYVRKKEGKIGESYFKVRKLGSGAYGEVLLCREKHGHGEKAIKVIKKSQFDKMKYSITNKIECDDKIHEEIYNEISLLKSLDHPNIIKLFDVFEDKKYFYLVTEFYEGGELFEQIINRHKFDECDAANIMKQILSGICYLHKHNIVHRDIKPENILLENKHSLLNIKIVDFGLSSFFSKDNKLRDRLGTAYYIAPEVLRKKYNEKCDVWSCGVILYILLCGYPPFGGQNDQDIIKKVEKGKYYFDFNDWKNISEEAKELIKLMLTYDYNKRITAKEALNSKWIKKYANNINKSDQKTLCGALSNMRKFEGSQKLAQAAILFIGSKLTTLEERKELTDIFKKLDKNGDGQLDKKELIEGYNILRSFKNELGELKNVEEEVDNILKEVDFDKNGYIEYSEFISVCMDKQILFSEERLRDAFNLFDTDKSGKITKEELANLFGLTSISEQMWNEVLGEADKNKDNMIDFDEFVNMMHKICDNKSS
Sequence of Protein kinase 7 (PK7), Plasmodium falciparum 3D7 (PF3D7_0213400) (Q7YTF7 1-343): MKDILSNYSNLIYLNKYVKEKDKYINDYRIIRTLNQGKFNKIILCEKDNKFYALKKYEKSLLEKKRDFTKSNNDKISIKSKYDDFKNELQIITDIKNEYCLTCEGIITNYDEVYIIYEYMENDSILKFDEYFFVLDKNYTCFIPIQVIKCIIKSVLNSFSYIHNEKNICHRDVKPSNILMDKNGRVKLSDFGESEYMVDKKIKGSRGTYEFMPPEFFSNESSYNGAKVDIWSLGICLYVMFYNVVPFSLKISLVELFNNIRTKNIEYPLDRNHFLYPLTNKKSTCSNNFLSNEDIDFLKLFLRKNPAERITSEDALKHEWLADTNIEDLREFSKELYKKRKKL
Sequence of L-lactate dehydrogenase (Plasmodium falciparum (isolate CDC / Honduras)) (Q27743 whole entry, looked up): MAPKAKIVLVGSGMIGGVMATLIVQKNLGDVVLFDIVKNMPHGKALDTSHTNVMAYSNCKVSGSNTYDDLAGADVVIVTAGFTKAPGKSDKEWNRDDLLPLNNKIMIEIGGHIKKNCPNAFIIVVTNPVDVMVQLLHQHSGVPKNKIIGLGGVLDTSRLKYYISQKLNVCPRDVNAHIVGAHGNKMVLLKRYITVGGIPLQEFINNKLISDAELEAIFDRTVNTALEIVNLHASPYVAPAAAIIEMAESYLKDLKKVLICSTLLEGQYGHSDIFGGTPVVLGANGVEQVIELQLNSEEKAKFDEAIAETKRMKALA

Regarding `Oc1ccccc1CN1CCN(C(c2ccccc2)c2ccccc2)CC1`, the values for the growth inhibition in test [1] and in test [4] were 90% (active) and 98% (active), respectively. Further, the inhibition was -4% in test [2] and -1% in test [3]. Further, the result in test [5], in test [6], in test [7] and in test [8] was inactive.

In the case of `CCCCN1CCN(CCCNc2c3ccccc3nc3ccccc23)CC1`, the growth inhibition in test [1] is 70% (active); in test [4], 101% (active). The results for the inhibition in test [2] and in test [3] were 26% and -7%, respectively. Besides, the outcome in test [5], in test [6], in test [7] and in test [8] was inactive.

As to `CC(C)(C)c1ccc(NC(=O)c2cccc(CN3CCCN(CC4CCCCC4)CC3)c2)cc1`, the growth inhibition in test [1] was 47%; in test [4], 93% (active). The inhibition is 97% (active) in test [2] and 1% in test [3]. Moreover, the outcome in test [5], in test [6], in test [7] and in test [8] was inactive.

As for `O=C(Nc1ccc(-c2nc3ccccc3[nH]2)cc1)c1ccc(-c2cccc([N+](=O)[O-])c2)o1`, the growth inhibition in test [1] was 97% (active); in test [4], 101% (active). Besides, the inhibition in test [2] was 47%; in test [3], -2%. Besides, the outcome in test [5], in test [6], in test [7] and in test [8] was inactive.

`CC(C)C[C@@H](NC(=O)OC(C)(C)C)C(=O)Nc1ccc(Cc2ccc(NC(=O)[C@@H](CC(C)C)NC(=O)OC(C)(C)C)cc2)cc1`: the growth inhibition in test [1] and in test [4] was 96% (active) each time. The inhibition was 8% in test [2] and 6% in test [3]. Also, the result in test [5], in test [6], in test [7] and in test [8] was inactive.

As to `Cc1cc(-c2cnc(N)c(-c3ccc(N4CCN(C)CC4)nc3)c2)cc(C)c1O`, the growth inhibition in test [1] was 33%; in test [4] it was 91% (active). In addition, the inhibition in test [2] was -12%; in test [3] it was 7%. For the same compound, the outcome in test [5], in test [6], in test [7] and in test [8] was inactive.

Take `O=C(/C=C/c1ccc(Cl)c(Cl)c1)N1CCC(NCc2c[nH]c3ccccc23)CC1`: the growth inhibition in test [1] was 4%; in test [4] it was 94% (active). The inhibition was 36% in test [2] and -2% in test [3]. For the same compound, the outcome in test [5], in test [6], in test [7] and in test [8] was inactive.

For `CC(C)(C)c1ccc(CN2CCC(CNC(=O)c3cc(-c4ccccc4F)cs3)C2)cc1` (stereo not given), the growth inhibition in test [1] was 98% (active); in test [4] it was 100% (active). In addition, the inhibition in test [2] is 46%; in test [3], 4%. For the same compound, the outcome in test [5], in test [6], in test [7] and in test [8] was inactive.

For the compound `CN1CCCC(CN2CCN(Cc3cccc(-c4csc(-c5nc6ccccc6[nH]5)c4)c3)CC2)C1` (stereo not given), the growth inhibition in test [1] and in test [4] was 100% (active) in each case. The inhibition in test [2] is 65% (active); in test [3] it was -4%. Also, the outcome in test [5], in test [6], in test [7] and in test [8] was inactive.

On to `COc1cc(C(=O)Nc2cccc(-c3nc4ccccc4[nH]3)c2)ccc1OC(C)=O`, for which the results for the growth inhibition in test [1] and in test [4] were 37% and 83% (active), respectively. The values for the inhibition in test [2] and in test [3] were 16% and -4%, respectively. For the same compound, the result in test [5], in test [6], in test [7] and in test [8] was inactive.

As for `CS(=O)(=O)c1ccc(Nc2ncc(-c3ccc(S(C)(=O)=O)cc3)c(OCC(F)(F)F)n2)cc1`, the growth inhibition is 98% (active) in test [1] and 97% (active) in test [4]. Moreover, the values for the inhibition in test [2] and in test [3] were -7% and -3%, respectively. In addition, the outcome in test [5], in test [6], in test [7] and in test [8] was inactive.

As to `Cc1ccc2c(OCCN3CCC(Cc4ccc5c(c4)NC(=O)CO5)CC3)cc(F)cc2n1`, the growth inhibition in test [1] is 21%; in test [4], 89% (active). Further, the results for the inhibition in test [2] and in test [3] were 24% and -2%, respectively. Also, the outcome in test [5], in test [6], in test [7] and in test [8] was inactive.

As for `CS(=O)(=O)NCCCNCc1ccc(-c2ccc(-c3nc4ccc(F)cc4[nH]3)s2)cc1`, the growth inhibition in test [1] is 30%; in test [4], 95% (active). Further, the inhibition is 23% in test [2] and 1% in test [3]. For the same compound, the outcome in test [5], in test [6], in test [7] and in test [8] was inactive.

In the case of `COc1ccc2nccc([C@@H](O)CN3CCC(NC(=O)/C=C/c4ccc(F)c5ccccc45)CC3)c2c1`, the figures for the growth inhibition in test [1] and in test [4] were 75% (active) and 100% (active), respectively. In addition, the inhibition in test [2] is 37%; in test [3] it was 0%. The outcome in test [5], in test [6], in test [7] and in test [8] was inactive.

With `COc1cc(CC2c3cc(O)c(Cl)cc3CCN2C)c(OC)cc1C` (stereo not given), the results for the growth inhibition in test [1] and in test [4] were 88% (active) and 99% (active), respectively. Besides, the inhibition was 10% in test [2] and 0% in test [3]. Besides, the outcome in test [5], in test [6], in test [7] and in test [8] was inactive.

Take `O=C(/C=C/c1ccc(Cl)cc1)NCCCCCN1CCC(C(=O)Nc2ccc(Cl)cc2)CC1`: the growth inhibition in test [1] is -1%; in test [4], 99% (active). For the same compound, the values for the inhibition in test [2] and in test [3] were 27% and 8%, respectively. In addition, the outcome in test [5], in test [6], in test [7] and in test [8] was inactive.

In the case of `Cc1ccnc(NC(c2cccc(Cl)c2Cl)c2ccc3cccnc3c2O)c1` (stereo not given), the growth inhibition in test [1] is 38%; in test [4], 86% (active). The results for the inhibition in test [2] and in test [3] were 46% and 7%, respectively. Also, the result in test [5], in test [6], in test [7] and in test [8] was inactive.

For the compound `Cn1c2ccccc2c2c3ccccc3c(CNC(CO)(CO)CO)cc21`, the growth inhibition was 78% (active) in test [1] and 96% (active) in test [4]. Further, the inhibition in test [2] is 67% (active); in test [3], -1%. Besides, the result in test [5], in test [6], in test [7] and in test [8] was inactive.

Turning to `O=C(Nc1cccc(-c2csc(-c3nc4ccccc4[nH]3)c2)c1)c1ccoc1`, the growth inhibition in test [1] is 67% (active); in test [4], 96% (active). The inhibition was 36% in test [2] and 1% in test [3]. The result in test [5], in test [6], in test [7] and in test [8] was inactive.

As for `CCC[C@@H](/C=N/N(C)C(=O)OC(C)(C)C)NC(=O)[C@H](CC(C)C)NC(=O)c1cc2cccc(OC)c2o1`, the growth inhibition in test [1] was 61% (active); in test [4], 88% (active). Moreover, the inhibition in test [2] was 5%; in test [3] it was 6%. For the same compound, the result in test [5], in test [6], in test [7] and in test [8] was inactive.
